Pol kappa inh = qHTS for Inhibitors of Polymerase Kappa; hit rate 0.53% among 400,000; purified Pol kappa, fluorescent DNA synthesis assay, 10 min; Potency, µM (top dose mostly 107 µM), for the others: top-dose activity, negative = inhibition, actives largely listed as inhibitors; DNA polymerase kappa (Homo sapiens), Q9UBT6; note: potency is the fitted concentration of half-maximal effect; % is set by controls: 0 for no effect and ±100 for the full control effect
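Pol kappa 10 nM + cpd, 15 min RT; start w/ substrate 50 nM final; fluorescence kinetic read, 0 and 10 min. Neg ctrl: buffer, no enzyme.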
Pol beta inh = qHTS Assay for Inhibitors of DNA Polymerase Beta | AID 485314, 2010 | Pol beta primer extension/strand displacement, fluorescence kinetic | hit rate 1.3% among 340,000 | P06746 | Potency, µM (top dose mostly 114 µM), inactives show at the highest dose activity change, negative = inhibition, most hits filed as inhibitors; note: potency is the fitted concentration of half-maximal effect; % is set by controls: 0 for no effect and ±100 for the full control effect
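Homogeneous kinetic assay of primer extension and strand displacement by 10 nM Pol beta, preincubated 15 min at room temperature with compound before 50 nM substrate (final) was added. Read at 0 and 10 min; four-parameter Hill fit.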
Pol eta inh = qHTS for Inhibitors of Polymerase Eta | DNA polymerase eta (Homo sapiens), Q9Y253 | recombinant Pol eta, fluorescent DNA replication assay | Potency, µM (top dose mostly 114 µM), inactives show at the top dose activity change, negative = inhibition, actives largely listed as inhibitors | hit rate 1.2% among 390,000 | AID 588591, 2011; note: potency is the fitted concentration of half-maximal effect; % is set by controls: 0 for no effect and ±100 for the full control effect
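Fluorescent replication assay: 50 nM final substrate added after a 15 min room-temperature compound preincubation with 10 nM enzyme. Signal taken at 0 min and again at 10 min.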
FEN1 inh = qHTS Assay for the Inhibitors of Human Flap endonuclease 1 (FEN1); Recombinant FEN1 flap cleavage, fluorescence, 15 min; P39748; AID 588795, 2011; Potency, µM (doses to about 114 µM), for inactives: at the highest dose activity change, negative = inhibition, usual class: inhibitors; hit rate 0.35% among 390,000; note: potency is the fitted concentration of half-maximal effect; % is set by controls: 0 for no effect and ±100 for the full control effect; nearly all actives have a fitted effect of over 65% in size
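Read-out was taken twice, immediately and after 15 min, following addition of 50 nM substrate to 10 nM FEN1 that had sat with test compound for 15 min at room temperature. Curves came from a four-parameter Hill model.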
PI5P4K alpha inh = qHTS for Inhibitors of phosphatidylinositol 5-phosphate 4-kinase (PI5P4K); PI5P4Kalpha enzyme, ADP-Glo luminescence, 60 min; hits give low values; max response, %; hit rate 1.2% among 330,000; AID 652105, 2013; active = max response of -50% or lower; inconclusive = between -30% and -50%; inactive = -30% or higher; note: value at the top dose of about 77 µM; % is set by controls: 0 for no effect and ±100 for the full control effect
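qHTS, 1536-well: enzyme/substrate mix, compound by pin tool, 5 microM ATP final; RT 60 min; ADP-Glo reagents 1 (45 min) then 2 (30 min); luminescence.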
Pol iota inh = qHTS for Inhibitors of Polymerase Iota | Pol iota fluorescent replication assay, 10 min | DNA polymerase iota (Homo sapiens), Q9UNA4 | hit rate 1% among 390,000 | AID 588590, 2011 | Potency, µM (highest dose often 115 µM), inactives show at the highest dose activity, negative = inhibition, most hits filed as inhibitors; note: potency is the fitted concentration of half-maximal effect
Target sequence (Q9UNA4 whole entry, looked up): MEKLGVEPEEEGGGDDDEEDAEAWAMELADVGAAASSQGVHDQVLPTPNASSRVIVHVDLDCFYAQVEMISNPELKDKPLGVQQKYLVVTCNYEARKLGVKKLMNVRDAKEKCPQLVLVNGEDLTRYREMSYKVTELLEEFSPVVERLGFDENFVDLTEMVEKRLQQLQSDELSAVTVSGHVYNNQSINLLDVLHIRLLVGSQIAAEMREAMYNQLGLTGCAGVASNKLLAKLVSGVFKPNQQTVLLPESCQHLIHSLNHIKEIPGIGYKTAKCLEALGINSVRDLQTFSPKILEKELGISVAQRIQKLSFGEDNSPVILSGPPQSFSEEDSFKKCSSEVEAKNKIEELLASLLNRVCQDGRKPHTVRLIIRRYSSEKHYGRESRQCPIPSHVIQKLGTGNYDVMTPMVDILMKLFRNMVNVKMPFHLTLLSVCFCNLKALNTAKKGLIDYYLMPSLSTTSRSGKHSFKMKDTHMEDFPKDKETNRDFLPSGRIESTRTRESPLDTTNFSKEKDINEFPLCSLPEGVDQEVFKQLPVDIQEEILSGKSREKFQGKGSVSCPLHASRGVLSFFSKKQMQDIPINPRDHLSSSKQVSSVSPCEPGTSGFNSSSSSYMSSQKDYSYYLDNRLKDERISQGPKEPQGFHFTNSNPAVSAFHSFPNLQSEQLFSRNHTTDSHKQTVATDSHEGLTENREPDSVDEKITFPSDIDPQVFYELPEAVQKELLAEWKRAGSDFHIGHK
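Fluorescent replication assay read twice, at 0 min and 10 min after adding 50 nM (final) substrate. Enzyme (10 nM) and compounds were first incubated 15 min at room temperature; enzyme-free buffer wells were negative controls.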
Active calls of the source: *; ? = inconclusive; nt = not tested or not shown; ! = not active in a repeat; [ ] = dose if it differs, or a comment. An excerpt weighted towards active compounds, which were near 2.8% of everything screened. Unless noted, calls come from the whole dose curve; as a rule, active = well fitted curve in the direction sought with a large enough effect; inconclusive = small, poorly fitted or top-dose-only effect, or another doubt; inactive = no such curve, though single readings can be large; an effect the other way counts as inactive or inconclusive.

SMILES | Pol kappa inh | Pol beta inh | Pol eta inh | FEN1 inh | PI5P4K alpha inh | Pol iota inh
COc1ccc(N(CCN2C(=O)c3ccccc3C2=O)C(=O)c2cccc([N+](=O)[O-])c2)cc1 | 2.5%[60.1 µM] | 0.159µM* | ? | -6.8% | -0.1 | -15.0%
CCOc1ccc(S(=O)(=O)NCc2ccco2)c2ccccc12 | -8.9% | ? | -10.6% | -6.9% | nt | -7.2%
O=C(Nc1cccc(N=Cc2cc(Br)cc(Br)c2O)c1)c1ccco1 | -19.4% | -1.5% | ? | -13.4% | -58.7* | 89.1µM*
CCc1ccc(S(=O)(=O)N2CCN(C(=O)c3cccnc3)CC2)cc1 | -5.8% | 1.2% | -21.9% | 1.2% | -0.7 | 23.7%
O=C(Cc1cccs1)Nc1ccc(-c2nnn(CC(=O)N3CCOCC3)n2)cc1 | -1.5% | 17.8µM* | -0.8% | 6.1% | nt | 0.5%
COc1cccc(/C=C2\SC(=S)N(CCCC(=O)Nc3ccc(C(=O)O)cc3)C2=O)c1 | -8.2% | 20.2% | ? | 3.5% | -7.0 | -25.1%
COc1ccc(-c2cn(-c3ccccc3)c3[n+]2CCS3)cc1 | -3.1% | 7.7% | -15.3% | -2.6% | -5.8 | 62.5%
CCCCn1c(N)c(N(CC(C)C)C(=O)C2CCCO2)c(=O)[nH]c1=O (stereo unspecified) | -7.8% | nt | -10.2% | 5.2% | 7.0 | 12.3%
COc1ccc(NC(=O)C2CC(c3c(F)cccc3Cl)=NO2)cc1OC (stereo unspecified) | 6.2% | 5.0% | 89.1µM* | -8.2% | 1.8 | 25.9%
Cc1cc2nc3ccc(=[N+](C)C)cc-3sc2cc1N | -32.4% | 8.91µM* | ? | 22.4µM* | -18.0 | 17.8µM*
COC(=O)c1cccc(-n2sc3ccccc3c2=O)c1 | -4.5% | nt | -0.5% | ? | -96.5* | ?
CC(C)CNc1ncnc2c1ncn2[C@H]1CN(Cc2ccc(-c3ccccc3)cc2)C[C@@H](CO)O1 | nt | nt | nt | nt | 3.9 | nt
COc1ccccc1CNC(=O)c1ccccc1C(=O)NC(CC(C)C)C(=O)NCc1ccccc1OC (stereo unspecified) | -11.8% | 4.5% | -34.1% | -4.8% | 3.1 | 70.8µM*
Cc1ccc2nc(-c3ccc(NC(=O)COc4ccc(Br)cc4Br)cc3)sc2c1 | -18.8% | 2.5% | -6.0% | -1.6% | nt | ?
O=C(CCN1C(=O)/C(=C\c2ccccc2)SC1=S)Nc1ccc(C(=O)O)cc1 | ? | ? | -23.9% | -15.4% | -5.5 | 26.3%
COc1cc(C=C2C(=O)c3ccccc3C2=O)ccc1O | -18.6% | -2.7% | -4.5% | -4.9% | ? | ?
CCO/C(=C/c1sc2ccc(OC)cc2[n+]1CCCS(=O)(=O)[O-])CC | -12.8% | -1.0% | -2.5% | 10.5% | 1.1 | -16.0%
Cc1ccc(Cl)cc1N1CCN(C(=O)CCCCCn2c(=O)[nH]c3ccccc3c2=O)CC1 | -7.9%[60.1 µM] | 0.4% | -0.2% | -15.5% | nt | -1.5%
COc1ccc(NC(=O)c2ccc3c(c2)C(=O)N(Cc2ccncc2)C3=O)cc1S(N)(=O)=O | -10.3% | nt | ? | -35.3% | -2.4 | 31.6µM*
C[n+]1ccnc2ccccc21 | 1.8% | nt | nt | 9.9% | nt | -14.2%
O=[N+]([O-])c1cc(Cl)cc(/C=N/Nc2nc3ccccc3s2)c1O | -14.7% | ? | 6.0% | -12.1% | 12.0 | 47.3%
COc1ccc(CN2CCSc3sccc3C2=O)cc1 | -6.7% | 79.4µM* | -2.0% | 19.0% | 0.0 | -15.7%
O=C(CN1CCCCCCC1)N/N=C/c1ccc([N+](=O)[O-])o1 | ? | ? | ? | -17.6% | 0.3 | 44.7µM*
O=C1/C(=C/c2ccc(Cl)cc2)SC(=S)N1CCC(=O)N1CCCCC1CCO (stereo unspecified) | -16.1% | ? | -11.1% | -12.9% | 8.9 | 13.0%
Oc1cc(O)cc(/C=C/c2ccc(O)c(O)c2)c1 | 79.4µM* | 7.94µM* | 17.8µM*! | -20.0% | -52.7* | 15.8µM*
SMILES | Pol kappa inh | Pol beta inh | Pol eta inh | FEN1 inh | PI5P4K alpha inh | Pol iota inh
Cn1c(N)c(C(=O)COC(=O)CNC(=O)c2ccccc2)c(=O)n(C)c1=O | -10.2% | nt | -19.8% | 8.7% | 1.3 | 102.1%
O=C1OC(c2ccc(Cl)cc2)=N/C1=C\C=C\c1ccco1 | ? | 28.2µM* | 18.4% | -8.2% | -1.1 | ?
Cc1ccc(NC(=O)CSc2nc(NS(=O)(=O)c3ccccc3)cc(=O)[nH]2)cc1 | 22.4µM* | 22.4µM* | 22.4µM* | 79.4µM* | ? | ?
O=C(Nc1ccccc1)c1ccc2nc(-c3ccco3)c(-c3ccco3)nc2c1 | 44.7µM* | 20µM* | ? | ? | nt | 39.8µM*
O=C(NCc1ccco1)c1cccc(NC(=O)c2ccccc2)c1 | -7.3% | 0.9% | -5.6% | 3.6% | -0.4 | -1.6%
CCOC(=O)c1cc2c(=O)n3cccc(C)c3nc2n(C)c1=N | nt | 79.4µM* | nt | nt | nt | nt
COc1ccc(/C=N/NC(=O)CCN2CCN(c3ccccc3)CC2)c(OC)c1OC | -1.6% | 2.4% | -12.1% | 4.9% | 2.2 | 3.9%
CN1C(=O)Cc2cc(S(=O)(=O)N3CCN(c4cccc(Cl)c4)CC3)ccc21 | -2.2% | -1.5% | -4.6% | -4.1% | 0.6 | 49.5%
O=[N+]([O-])c1ccc(N/N=C/c2ccccc2)c(F)c1 | -7.4% | 23.5% | -21.7% | -0.7% | 17.0 | -0.9%
COCCNc1cc(-c2ccccc2C)ncn1 | 31.6µM* | nt | nt | nt | nt | nt
O=C(N/N=C/c1ccccc1Cl)c1[nH]c2ccc(Br)cc2c1-c1ccccc1 | ? | ? | 50.1µM* | ? | 6.4 | 79.4µM*
CC(C)c1ccc(NS(=O)(=O)c2cc(Br)cc3c2N(C(=O)C2CC2)CC3)cc1 | -6.8% | 18.2% | -20.5% | 9.3% | nt | 8.2%
COc1ccccc1OCC(=O)N/N=C/C=C/c1ccc([N+](=O)[O-])o1 | ? | 31.6µM* | ? | -6.8% | 1.9 | 79.4µM*
CC(=O)N=C1SC2CS(=O)(=O)CC2N1c1ccc(-c2nc3ccc(C)cc3s2)cc1 (stereo unspecified) | nt | -2.9% | nt | nt | nt | nt

Compound activity: PubChem BioAssay, National Center for Advancing Translational Sciences (NCATS)
